Measurements taken from PubChem BioAssay (NCI).
Compounds without any hit were thinned out: in the full panel of roughly 79,000, 15% have a hit. No stated cut-off is given here; in the data, active means growth inhibition above about 70%; inactive means the rest.

Tests used:
[1] = NCI Yeast Anticancer Drug Screen. Data for the rad50 strain (AID 155);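 further: 0% = growth of vehicle-only cultures of the same strain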; settings: S. cerevisiae rad50 strain growth inhibition; at 50.0 µM; hits give high values
In short: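 Genetically altered yeast (DNA repair pathway); compound treatment; growth inhibition vs vehicle ctrl.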

[2] = NCI Yeast Anticancer Drug Screen. Data for the mec2-1 strain (AID 157); settings: S. cerevisiae mec2-1 strain, at 50.0 µM, hits give high values
In short: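 Cells of the genetically defined mec2-1 yeast strain are incubated with test compound. Inhibition of growth is calculated against vehicle-treated controls.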

[3] = NCI Yeast Anticancer Drug Screen. Data for the sgs1 mgt1 strain (AID 161);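 further: 0% = growth of cultures given vehicle only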; settings: S. cerevisiae sgs1 mgt1 strain, at 50.0 µM, hits give high values
In short: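 Test agents were incubated with a DNA-repair-mutant yeast strain. Growth was then read and compared against vehicle-treated controls.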

[4] = NCI Yeast Anticancer Drug Screen. Data for the cln2 rad14 strain (AID 165);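 further: 0% = growth equal to vehicle treated cultures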; settings: S. cerevisiae cln2 rad14 strain, at 50.0 µM, hits give high values
In short: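 The screen exposed genetically defined yeast (cln2 rad14) to test compounds and scored growth inhibition relative to vehicle-treated controls.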

[5] = NCI Yeast Anticancer Drug Screen. Data for the bub3 strain (AID 167); settings: S. cerevisiae bub3 mutant strain, at 50.0 µM, hits give high values
In short: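 Yeast carrying a defined mutation is treated with each compound, and growth is compared with that of vehicle-exposed cells to give inhibition.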

[6] = NCI Yeast Anticancer Drug Screen. Data for the mlh1 rad18 strain (AID 175); settings: S. cerevisiae mlh1 rad18 strain growth inhibition; at 50.0 µM; hits give high values
In short: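 Compound-treated yeast growth, normalised to vehicle controls. Strain bears defined DNA repair mutations.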

Measured: growth inhibition

CCC(=O)C(CC(C)[N+](C)(C)C)(c1ccccc1)c1ccccc1 (stereo unspecified)
inactive: [1] -3.05% | [2] -4.95% | [3] -4.6% | [4] 3.35% | [5] -18.5% | [6] 6.5%

CCCCS(=O)(=O)Cl
inactive: [1] 34.5% | [2] 13.2% | [3] 9.8% | [4] -12.5% | [5] 29.8% | [6] 25.9%

CCN1C(=O)C(C)C(=O)N(C)C1=O (stereo unspecified)
inactive: [1] -33.6% | [2] 18.7% | [3] 0.9% | [4] -11.4% | [5] 0.1% | [6] 1.8%

O=P(O)(NCCCl)NCCCl
inactive: [1] -24.4% | [2] -17.9% | [3] -22.7% | [4] -5.6% | [5] -41.1% | [6] -39.5%

CCCCOP(=O)(CSCC)OCCCC
inactive: [1] -6.2% | [2] 0.1% | [3] -16.6% | [4] 16.2% | [5] 14.9% | [6] -1.4%

O=[N+]([O-])c1ccc(/C=C/c2ccc(S(=O)(=O)F)cc2Cl)c(Cl)c1
inactive: [1] -13.2% | [2] -11.2% | [3] 0.75% | [4] -34.3% | [5] -6.7% | [6] -4.35%

O=C(O)Cc1ccc(O)c(O)c1.[Pt].c1ccc([PH+](c2ccccc2)c2ccccc2)cc1.c1ccc([PH+](c2ccccc2)c2ccccc2)cc1
inactive: [1] 43.2% | [2] 33.9% | [3] 37.8% | [4] 42.5% | [5] 26.5% | [6] 63.9%

[N-]=[N+]=CC(=O)c1ccc(Cl)cc1
inactive: [1] 34.5% | [2] 28.4% | [3] 14% | [4] -16.5% | [5] 50.1% | [6] 52.2%

Cc1cc(S(=O)(=O)F)ccc1NC(=O)NCc1ccc([N+](=O)[O-])cc1
inactive: [1] 2.75% | [2] 15.7% | [3] 24.1% | [4] -1.95% | [5] 18.1% | [6] 10.1%

COc1ccc(C(C)(C)CC(C)(C)C)cc1
inactive: [1] 39% | [2] 2.55% | [3] 32.8% | [4] 12.1% | [5] 6.1% | [6] -0.85%

c1ccc(C(c2ccccc2)C2CCNCC2)cc1
inactive: [1] 29.1% | [2] 6.8% | [3] 3.2% | [4] 16.2% | [5] 32.6% | [6] 2.85%

CCC1(CCSC#N)C(=O)NC(=O)NC1=O
inactive: [1] -7.55% | [2] -8.6% | [3] 11.2% | [4] -14.9% | [5] -3.3% | [6] 3.85%

CS(=O)(=O)NC(=O)CBr
inactive: [1] -26.1% | [2] -23.6% | [3] -12.8% | [4] 14.6% | [5] -29.4% | [6] -21.1%

COc1ccc(CCF)cc1
inactive: [1] -4.95% | [2] 4% | [3] -0.7% | [4] -9.85% | [5] 4.4% | [6] -3.85%

ClCCN(CCCl)c1ccc(/C=N\N=C\c2ccncc2)cc1
inactive: [1] 4.35% | [2] -3.95% | [3] 6.15% | [4] -8.5% | [5] 0.95% | [6] -1.8%

CC(=O)OC(C[N+](=O)[O-])C(Cl)(Cl)Cl (stereo unspecified)
inactive: [1] 5.7% | [2] 3.25% | [3] 2.25% | [4] -0.7% | [5] 8.4% | [6] 2.95%

CC(C)OP(=O)(OC(C)C)/C(C#N)=C/c1ccco1
inactive: [1] -23.9% | [2] -51% | [3] -23.6% | [4] -32.2% | [5] -20.1% | [6] -31.9%

CC1OC(O[C@@H]2C=C3CC[C@@H]4[C@H](CC[C@]5(C)[C@@H](c6ccc(=O)oc6)CC[C@]45O)[C@@]3(C)CC2)C(O)C(OC2OC(CO)C(O)C(O)C2O)C1O (stereo partly specified)
inactive: [1] 25.7% | [2] 5.65% | [3] -1.6% | [4] 10.8% | [5] 14.1% | [6] 8.6%

Oc1ccccc1/C=N/Sc1ccccc1.Oc1ccccc1/C=N/Sc1ccccc1.[Ni+2]
inactive: [1] 3.2% | [2] -0.85% | [3] 30.6% | [4] -6.6% | [5] 12.7% | [6] 36%

Cc1nnc(NC2=NCCO2)s1
inactive: [1] -4.2% | [2] -5.5% | [3] -1.6% | [4] -28.1% | [5] -14.2% | [6] -4%

COC(=O)CP(=O)(OC)OCC(F)(F)F (stereo unspecified)
inactive: [1] -32.8% | [2] -14.4% | [3] -23.5% | [4] -6% | [5] -33.6% | [6] -25.3%
